In paper PMC11062922 (Nature Chemical Biology, 2023) one finds potency estimated from few doses data, which are given here for three compounds.

Read-outs that look alike come from different tables or passages of the source.

What all share (design): species or system human, MV4-11 + K-562 + COLO205 + SK-N-BE2 + OVCAR-8
One assay has as its system CDC42BPA. The settings on record: read-out: apparent Kd, compound concentrations: 100 nM and 1000 nM (sheet 'Samples'), n = 1.
A further assay deals with CDC42BPB. The following applies: read-out: apparent Kd, compound concentrations: 100 nM and 1000 nM (sheet 'Samples'), n = 1.
Another assay concerns CDC7. The settings on record: read-out: apparent Kd; compound concentrations: 100 nM and 1000 nM (sheet 'Samples'), CATDS: 6.9489626335847196E-2; n = 1.
Another assay has as its system CLK4. The following applies: read-out: apparent Kd; compound concentrations: 100 nM and 1000 nM (sheet 'Samples'), CATDS: 5.9316803085408598E-2; n = 1.
The subject of a further assay is GSK3A. The following applies: read-out: apparent Kd; compound concentrations: 100 nM and 1000 nM (sheet 'Samples'), CATDS: 0.14981802566128199; n = 1.
For a further assay, the system named is GSK3B. The settings on record: read-out: apparent Kd; compound concentrations: 100 nM and 1000 nM (sheet 'Samples'), CATDS: 0.15901528532749901; n = 1.
The subject of the next assay is LATS1. The following applies: read-out: apparent Kd; compound concentrations: 100 nM and 1000 nM (sheet 'Samples'), CATDS: 0.14331063333654301; n = 1.
Another assay relates to NQO1. The settings on record: read-out: apparent Kd; compound concentrations: 100 nM and 1000 nM (sheet 'Samples'), CATDS: 4.4968257492060203E-2; n = 1.
For another assay, the system named is PKN1. The following applies: read-out: apparent Kd, compound concentrations: 100 nM and 1000 nM (sheet 'Samples'), n = 1.
In the next assay the test system is PKN2. The settings on record: read-out: apparent Kd; compound concentrations: 100 nM and 1000 nM (sheet 'Samples'), CATDS: 0.153152330435843; n = 1.
A further assay concerns PKN3. The following applies: read-out: apparent Kd; compound concentrations: 100 nM and 1000 nM (sheet 'Samples'), CATDS: 4.6811653986635102E-2; n = 1.
For the next assay, the system named is ROCK1. The settings on record: read-out: apparent Kd, compound concentrations: 100 nM and 1000 nM (sheet 'Samples'), n = 1.
The test system of the next assay is ROCK2. The following applies: read-out: apparent Kd, compound concentrations: 100 nM and 1000 nM (sheet 'Samples'), n = 1.
The next assay concerns RPS6KA5. The settings on record: read-out: apparent Kd; compound concentrations: 100 nM and 1000 nM (sheet 'Samples'), CATDS: 4.9211147170022597E-2; n = 1.
For another assay, the system named is RPS6KB1. The settings on record: read-out: apparent Kd; compound concentrations: 100 nM and 1000 nM (sheet 'Samples'), CATDS: 0.131217569210515; n = 1.
Another assay concerns CDC42BPG. The settings on record: read-out: apparent Kd, n = 1.
The test system of a further assay is IRAK3. The settings on record: read-out: apparent Kd; compound concentrations:100 nM and 1000 nM (sheet 'Samples'); n = 1.
The next assay relates to MAPK14. The following applies: read-out: apparent Kd; compound concentrations:100 nM and 1000 nM (sheet 'Samples'); n = 1.
The next assay has as its system PIK3CA. The following applies: read-out: apparent Kd; compound concentrations:100 nM and 1000 nM (sheet 'Samples'); n = 1.
A further assay concerns PIK3CD. The settings on record: read-out: apparent Kd; compound concentrations:100 nM and 1000 nM (sheet 'Samples'); n = 1.
The test system of a further assay is PIM1. The following applies: read-out: apparent Kd; compound concentrations:100 nM and 1000 nM (sheet 'Samples'); n = 1.
For a further assay, the system named is STK16. The settings on record: read-out: apparent Kd; compound concentrations:100 nM and 1000 nM (sheet 'Samples'); n = 1.
A further assay concerns PRKACA. The following applies: read-out: apparent Kd; compound concentrations: 100 nM and 1000 nM (sheet 'Samples'), CATDS: 0.135293982303474; n = 1.
In the next assay the test system is PRKACB. The settings on record: read-out: apparent Kd; compound concentrations: 100 nM and 1000 nM (sheet 'Samples'), CATDS: 0.11075307193468301; n = 1.
The next assay deals with PRKG1. The following applies: read-out: apparent Kd; compound concentrations: 100 nM and 1000 nM (sheet 'Samples'), CATDS: 7.6658344406139403E-2; n = 1.
A further assay relates to PRKX. The following applies: read-out: apparent Kd; compound concentrations: 100 nM and 1000 nM (sheet 'Samples'), CATDS: 6.23454867877557E-2; n = 1.

Regarding `Nc1nonc1-c1nc2cnccc2n1C1CCCCC1` [SB-734117], the potency estimated from few doses in the assay with CDC42BPA (CATDS: 4.4382649306469998E-2) was 2 µM; in the assay on CDC42BPB (CATDS: 5.2868246392704099E-2) it was 1 µM; in the assay with CDC7, 0.446 µM; in the assay on CLK4 it was 0.693 µM; in the assay with GSK3A it was 0.0918 µM; in the assay on GSK3B it was 0.0833 µM. The potency estimated from few doses in the assay on LATS1 is 0.0988 µM; in the assay with NQO1, 1.88 µM; in the assay on PKN1 (CATDS: 5.3241919532380499E-2) it was 0.977 µM; with PKN2 it was 0.0885 µM; in the assay with PKN3, 1.58 µM; with ROCK1 (CATDS: 5.1294364781544602E-2), 1.11 µM. The values for the potency estimated from few doses in the assay on ROCK2 (CATDS: 6.2443237217646497E-2), with RPS6KA5 and with RPS6KB1 were 0.596 µM, 1.3 µM and 0.115 µM, respectively.
For the compound `O=C(Nc1n[nH]c2nc(-c3ccccc3)c(Br)cc12)C1CC1` [SB-708998], the potency estimated from few doses is 1.88 µM in the assay with CDC42BPG (compound concentrations:100 nM and 1000 nM (sheet 'Samples')); 1.41 µM with IRAK3; 1.64 µM in the assay on MAPK14; 0.245 µM in the assay on PIK3CA; 0.187 µM in the assay on PIK3CD; 1.28 µM in the assay on PIM1. The potency estimated from few doses with STK16 was 1.89 µM.
Consider `NCCCC(NC(=O)c1cc(Br)c(-c2ccnc3[nH]ccc23)s1)c1ccccc1.NCCCC(NC(=O)c1cc(Br)c(-c2ccnc3[nH]ccc23)s1)c1ccccc1.O=C(O)C(F)(F)F.O=C(O)C(F)(F)F` (centres unmarked) [GSK1287544A], for which the potency estimated from few doses in the assay on CDC42BPA (CATDS: 6.9468579457902302E-2) was 0.735 µM; in the assay with CDC42BPB (CATDS: 0.12045997656794601), 0.111 µM; in the assay with CDC42BPG (compound concentrations: 100 nM and 1000 nM (sheet 'Samples'), CATDS: 0.15429937992002599), 0.065 µM; in the assay with PKN1 (CATDS: 6.0218156247889197E-2) it was 1.75 µM; with PRKACA, 0.0853 µM; in the assay with PRKACB, 0.137 µM. Moreover, the potency estimated from few doses with PRKG1 is 0.465 µM; in the assay with PRKX, 1.37 µM; in the assay on ROCK1 (CATDS: 0.22662167781686399), 0.0333 µM; in the assay on ROCK2 (CATDS: 0.23262842536730999), 0.0319 µM.
